Source: PubChem BioAssay
FadD28 binding: inhibitors of FadD28 bisubstrate probe binding, primary screen, biochemical, fluorescence polarization, single point. Mycobacterium tuberculosis FadD28 fatty-acid-AMP ligase. inhibition, % at 12.5 µM. actives 0.22% (n = 360,000). AID 588549, 2011; in the data active means inhibition above about 8.5%, passing the limit was not always enough
Y pestis TopoI: Yersinia pestis topoisomerase I inhibitors, primary screen, biochemical, cleavage product accumulation, plate reader, single point; actives 0.064% (n = 360,000); Y. pestis Topo-I cleavage product accumulation; activity, % at 10 µM; DNA topoisomerase I (Yersinia pestis CO92); in the data active means activity above about 50%, passing the limit was not always enough
Mtb BioA inh: M. tuberculosis BioA enzyme inhibitors, primary screen, biochemical, plate reader, single point, HTS; purified M. tuberculosis BioA enzyme; actives 0.096% (n = 360,000); inhibition, % at 9.99 µM; 7,8-diaminopelargonic acid synthase BioA (Mycobacterium tuberculosis); in the data active means inhibition above about 40%
TcdB inh: TcdB glycohydrolase inhibitors, primary screen, biochemical, single point, plate reader. Toxin B (Clostridioides difficile), P18177. TcdB glycohydrolase enzymatic assay. inhibition, % at 9.99 µM. actives 0.24% (n = 350,000). AID 652162, 2013; in the data active means inhibition above about 10%
Starred values were filed as active, the others as inactive; . = no result given; ! = not confirmed by another sample. Only some compounds are listed: those with a hit (about 0.47% of all), similar ones and a draw of the others.

SMILES	FadD28 binding	Y pestis TopoI	Mtb BioA inh	TcdB inh
O=C(O)c1ccccc1NC(c1ccccc1)c1ccc(Cl)cc1 (configuration not stated)	12*	9	.	-1
CCOC(=O)/C=C(\C)Sc1cc(=O)oc2ccccc12	-4	5	.	.
O=c1c2oc3nc4c(cc3c2ncn1CCCc1ccccc1)CCCC4	-2	-2	.	11*
CC(SCc1cc(=O)n2c([nH]c3ccccc32)c1C#N)C(=O)O (configuration not stated)	10*	1	0	2
COC(=O)C1=CN(c2c(C)cc(C)cc2C)C(N)=C(C#N)C1c1ccccc1 (configuration not stated)	.	.	.	0
CC(=O)Nc1ccc(N=C(C2=C(O)c3ccccc3C2=O)c2ccccc2)cc1	14*	1	.	2
O=c1cc(Nc2ccc3c(c2)OCCO3)[nH]c(=O)n1C1CCCCC1	15*	9	-1	0
Cc1nc(S(=O)(=O)N(C)Cc2ccccc2)c(C#N)c(C)c1Cl	-3	7	0	64*
COc1cc(C(=O)NC2CCCc3ccccc32)cc(OC)c1C (configuration not stated)	-1	-1	-1	1
Cn1c(=O)c2cc(NC(=S)NC3CC3)ccc2n1Cc1ccc(F)cc1	-2	7	2	1
Cc1ccc(S(=O)(=O)NCC(=O)OC(C)C(=O)c2ccccc2)cc1 (configuration not stated)	-1	1	-4	3
Cc1ccc(C)c2nc(Cl)c(C3NC(=O)c4ccccc4N3)cc12 (configuration not stated)	-1	5	.	10*
N#Cc1cc([N+](=O)[O-])ccc1NC(=O)COC(=O)CCC1CCCCC1	.	.	.	-1
O=C(NC(Cc1ccccc1)C(=O)O)C1CCN(S(=O)(=O)c2ccccc2C(F)(F)F)CC1 (configuration not stated)	11*	-2	6	0
COc1ccc(C2C3=C(CC(C)(C)CC3=O)Nc3c2c(=O)n(C)c(=O)n3C)cc1OC (configuration not stated)	0	-7	0	-1
COc1cccc(NC(=O)Nc2nc(SC(C)(C)C)ns2)c1	21*	-8	5	-1
CCCCCCCCCCCCCCCC(=O)OC(CC(=O)O)C[N+](C)(C)C (configuration not stated)	17*	17	18	2
CCNC(=O)C[C@H]1CC[C@@H](NC(=O)NC2CCCCC2)[C@H](CO)O1	.	.	1	1
CC[C@H](C)/C=C(C)/C=C/c1cc2c(cn1)C(=O)[C@@](C)(OC(C)=O)C(O)=C2Cl	11*	13	3	1
CO[C@@H]1CN(C)C(=O)c2cc(NC(=O)NC(C)C)ccc2OC[C@@H](C)N(S(C)(=O)=O)C[C@H]1C	.	.	0	16*
COc1ccc(N=Nc2cc(OC)c(N)cc2OC)cc1	1	-8	12	10*
S=c1nc(-c2cccc(Cl)c2)[nH][nH]1	-3	4	.	14*
CCCCCCCC/C=C\CCCCCCCC(=O)NCCO	15*	25	3	2
CC1(C)OC2C(O1)[C@@H](CO)O[C@H]2n1cnc2c(N)ncnc21 (some centres not stated)	1	4	.	14*
Cc1[nH]n(-c2ccccc2)c(=O)c1C(c1ccccc1[N+](=O)[O-])C(C#N)C#N (configuration not stated)	0	-7	1	-9
SMILES	FadD28 binding	Y pestis TopoI	Mtb BioA inh	TcdB inh
O=C(Nc1ccn(CCCN(CCCn2ccc(NC(=O)OCc3ccccc3)nc2=O)CCc2cc3ccccc3[nH]2)c(=O)n1)OCc1ccccc1	-5	77*	-1	1
CSc1nc(-c2ccc(Cl)cc2Cl)[nH]c(=O)c1C#N	-20	-1	1	13*
N#CC(C#N)=NNc1ccc(S(=O)(=O)N2CCCCC2)cc1	0	-5	0	-2
CN(C)/C=C/C(=O)c1ccc([N+](=O)[O-])c(CS(=O)(=O)c2ccc(Cl)cc2)c1	18*	0	1	-1
CC(C)OC(=O)c1cccc(C(=O)Oc2ccc(Br)cc2)n1	-1	7	1	.
CCCOc1ccc(NC2=CC(=O)CC(C)(C)C2)cc1	0	4	-1	0
Oc1ccc2c(ccc3[nH]cnc32)c1	1	7	.	17*
O=C1c2cc(Br)ccc2N(Cc2ccc(Br)cc2)S(=O)(=O)C1c1cc(Cl)c(Cl)cc1[N+](=O)[O-] (configuration not stated)	30*	-3	-2	-1
COC(=O)c1c(C)oc(C)c1S(=O)(=O)NC(c1ccccc1)c1ccccc1	-1	24	3	1
CN1c2ccc(-c3ccccc3)cc2[C@H]2[C@H](CCN2C(=O)CN2CCOCC2)[C@@H]1CO	.	.	6	-1
CCCCN(C)c1c(C)nc2ccc(C(=O)NCc3cccs3)cn12	-4	20	0	18*
Cc1cc(-c2ccc(Cl)cc2Cl)c(C#N)c(=O)[nH]1	-4	2	-3	0
COC(=O)[C@H]1[C@H](CO)[C@H]2Cn3c(ccc(-c4ccc(F)cc4)c3=O)[C@@H]1N2Cc1ccccc1	.	.	2	1
COc1ccc(-c2nc(N)ncc2-c2ccccc2OC)c(O)c1	0	-2	0	13*
CCOC(=O)c1ccc(N=c2sc(C(=O)OC)cc(=O)n2CCCN2CCOCC2)cc1	-3	26	0	11*!
O=C(c1ccc(Cl)cc1)C1CCN(C(=O)N2CCOCC2)CC1	-2	6	0	.
c1ccc(NC2=NCCN2CC2CCC2)cc1	-4	4	-1	0
Cc1ccc(C)c(CN2C(=O)COc3ccc(C(=O)c4ccccc4C(=O)O)cc32)c1	1	3	.	14*
CCc1ccc(Nc2cc(=O)n(C3CCCCC3)c(=O)[nH]2)cc1	-1	2	0	.
Cn1c(=O)[nH]c(=O)c2c1[nH]c(=S)n2Cc1ccc(Cl)cc1	-3	2	-4	14*
Cc1ccc(NC(=O)CCCN2C(=O)/C(=C/C=C/c3ccccc3)SC2=S)cc1	0	-4	-4	.
CCCNS(=O)(=O)c1ccc(NC(=O)c2cccnc2)cc1	-2	6	23	.
O=c1[nH][nH]c2c(N=Cc3ccccc3O)ccc(F)c12	16*	-24	1	-1
CCCCN(C(=O)c1[nH]c(C)c(C(C)=O)c1C)c1c(N)n(CCCC)c(=O)[nH]c1=O	-2	3	.	1
Oc1c(Br)cc(Br)cc1Br	-3	3	1	0
O=C(O)c1cc(N/N=C/c2ccc(-c3ccccc3)cc2)ccc1Cl	19*	-9	2	-3
COCc1c(Br)c(C)nc(OCC(=O)N/N=C/c2ccc(C)o2)c1C#N	-3	4	.	11*
O=c1c2ccccc2nc(COc2ccccc2)n1/N=C/c1cc([N+](=O)[O-])ccc1O	-2	-8	2	-1
